Laboratory results from ChEMBL document CHEMBL3988442, “University of Dundee, Small-Polar-MMV Screening Library” (2021).

molecular target: T1, Aspartate--tRNA(Asp/Asn) ligase (Mycobacterium tuberculosis (strain ATCC 25618 / H37Rv)) (UniProt P9WFW3); assay: Assay for Asp RNA synthetase-1 from Mycobacterium tuberculosis; assay type: functional; set-up: scale not given: in the data most compounds retested in dose-response had high values; conditions: 30 µM
T1 sequence (whole entry): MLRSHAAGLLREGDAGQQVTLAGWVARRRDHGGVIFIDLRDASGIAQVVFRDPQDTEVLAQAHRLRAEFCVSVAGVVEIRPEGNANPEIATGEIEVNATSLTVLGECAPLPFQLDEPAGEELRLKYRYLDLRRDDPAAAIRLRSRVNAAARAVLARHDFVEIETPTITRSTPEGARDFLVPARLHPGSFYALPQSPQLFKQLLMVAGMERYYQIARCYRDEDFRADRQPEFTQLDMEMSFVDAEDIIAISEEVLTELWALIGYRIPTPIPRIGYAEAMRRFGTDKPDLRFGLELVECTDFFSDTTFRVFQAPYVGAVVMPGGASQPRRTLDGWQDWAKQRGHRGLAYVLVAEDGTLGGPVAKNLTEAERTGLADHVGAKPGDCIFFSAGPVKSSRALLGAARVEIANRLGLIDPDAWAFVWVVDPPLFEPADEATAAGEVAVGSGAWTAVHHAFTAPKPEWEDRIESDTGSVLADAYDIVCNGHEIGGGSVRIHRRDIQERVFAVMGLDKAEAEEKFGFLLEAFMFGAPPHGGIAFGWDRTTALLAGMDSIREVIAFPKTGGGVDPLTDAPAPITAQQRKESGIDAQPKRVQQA

| Structure (SMILES) | Percent Effect [%] |
| --- | --- |
| O=C(Cn1nc2c(cc1=O)CCCC2)N[C@@H](Cc1ccccc1)C(=O)O | 0.174 |
| Cc1ccc(C(=O)NC(CN2CCCC2=O)c2ccccc2)c(=O)[nH]1 (centres undefined) | -6.44 |
| CNC(=O)[C@@]12CCO[C@@H]1CCN(Cc1scnc1C)C2 | -0.714 |
| O=C(C1CC1)N1CCCC1C1CCN(Cc2ccccc2)CC1 (centres undefined) | -4.34 |
| CC(C)c1nc(C2CCCN(C(=O)c3ccc4nccn4c3)C2)no1 (centres undefined) | 4.61 |
| Nc1cc(CCC2CN(Cc3ccc(C(=O)O)cc3)CCO2)ccn1 (centres undefined) | 2.72 |
| C=Cn1ncc(CN2C[C@@H]3CCCN3C[C@@H]2Cc2ccccc2)c1C | -6.18 |
| COc1cccc(COCC(O)CN2CC(n3cccn3)C2)c1 (centres undefined) | -2.41 |
| CC(=O)Nc1nc(C(=O)N2CCCC(c3cc(C)[nH]n3)C2)cs1 (centres undefined) | 0.141 |
| Cc1nc(CN2CCN(CC(=O)Nc3c(C)cccc3C)CC2)no1 | -3.29 |
| COc1ccc(CN(Cc2cccnc2)CC2CCCO2)c(OC)c1 (centres undefined) | -3.99 |
| CC(=O)c1cc(CC(=O)NCc2c(F)cccc2F)cs1 | -0.993 |
| O=C(c1ccco1)N1CC[C@H]2[C@H]1CCN2CC1CCOCC1 | 1.99 |
| Cc1cc(CNCc2c(C)nn(C)c2N2CCOCC2)no1 | -2.57 |
| CS(=O)(=O)CCN1CCC2(CCCN(C3CCOCC3)C2=O)C1 (centres undefined) | 1.8 |
| Cc1ccc(CNS(=O)(=O)CC2=NC(=O)n3cccc3C2=O)cc1 | 3.72 |
| Cc1cccc(-c2nc(C)nn2CC(=O)NC2CCCC2)c1 | -5.28 |
| O=C(c1cccnc1)N1C[C@@H]2CC[C@H](C1)N(Cc1cc(F)ccc1F)C2 | 5.92 |
| COc1cccc(CNc2c(C)cnc3c2c(=O)n(C)c(=O)n3C)c1 | -3.02 |
